Only some compounds are listed: those with a hit (about 2% of all), similar ones and a draw of the others.
Neddylation inh = inhibitors of cullin neddylation, primary screen, biochemical, TR-FRET, uHTS, NAE and Ubc12. NEDD8-conjugating enzyme Ubc12 (Homo sapiens) + NEDD8-activating enzyme E1 regulatory …. inhibition, % at 25 µM. hit rate 0.58% among 360,000; in the data active = inhibition above about 36%
Target sequence (P61081 whole entry, looked up): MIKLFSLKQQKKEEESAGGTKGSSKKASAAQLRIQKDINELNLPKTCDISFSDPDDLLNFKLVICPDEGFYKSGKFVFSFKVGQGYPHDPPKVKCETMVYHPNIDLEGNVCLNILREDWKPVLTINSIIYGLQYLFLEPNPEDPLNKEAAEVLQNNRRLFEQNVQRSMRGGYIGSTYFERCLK
Target sequence (Q13564 whole entry, looked up): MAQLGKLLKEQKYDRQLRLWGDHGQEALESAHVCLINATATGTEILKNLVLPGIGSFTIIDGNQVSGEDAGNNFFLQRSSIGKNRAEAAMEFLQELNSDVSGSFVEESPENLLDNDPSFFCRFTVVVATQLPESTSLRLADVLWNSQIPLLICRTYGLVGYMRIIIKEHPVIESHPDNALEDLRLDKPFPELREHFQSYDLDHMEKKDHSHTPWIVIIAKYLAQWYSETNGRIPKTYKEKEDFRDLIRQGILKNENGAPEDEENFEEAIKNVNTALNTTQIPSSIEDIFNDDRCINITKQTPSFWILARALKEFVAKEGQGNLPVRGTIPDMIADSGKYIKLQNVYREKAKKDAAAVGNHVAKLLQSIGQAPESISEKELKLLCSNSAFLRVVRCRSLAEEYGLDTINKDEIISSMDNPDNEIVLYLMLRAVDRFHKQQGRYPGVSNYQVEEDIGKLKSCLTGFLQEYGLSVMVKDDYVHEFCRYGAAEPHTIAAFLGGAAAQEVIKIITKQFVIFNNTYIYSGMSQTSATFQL
DAGLB inh = DAGLB lipase inhibitors, primary screen, biochemical, fluorescence, HTS | Diacylglycerol lipase-beta (Homo sapiens), Q8NCG7 | HEK293T DAGLB membrane lysate, EnzChek fluorogenic substrate | inhibition, % at 5.17 µM | hit rate 0.059% among 340,000; in the data active = inhibition above about 34%;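 note: 0% = enzyme with vehicle and 100% = wells lacking enzyme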
NadD inh = inhibitors of S. aureus NadD, primary screen, biochemical, colorimetric, uHTS. purified NadD enzyme, colorimetric absorbance read-out. inhibition, % at 20 µM. hit rate 0.78% among 360,000. AID 602399, 2012; in the data active = inhibition above about 26%
HGIII-sPLA2 inh = human group III sPLA2 inhibitors, primary screen, biochemical, QFRET, BODIPY PC-A2 liposome substrate; Group 3 secretory phospholipase A2 (Homo sapiens), Q9NZ20; QFRET BODIPY PC-A2 liposome hydrolysis, fluorescence; inhibition, % at 12.2 µM; hit rate 0.56% among 370,000; AID 743126, 2013;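 active = inhibition above mean plus 3 SD of compounds lying within the high and low control bounds, cut at about 19% in these data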;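 note: 0% = median of test compound wells and 100% = no enzyme DMSO wells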
ARNT TACC3 PPI = disruptors of ARNT/TACC3 protein interaction, primary screen, biochemical, AlphaScreen, single concentration | hit rate 0.66% among 390,000 | inhibition, % at 9.99 µM | Transforming acidic coiled-coil-containing protein 3 (Homo sapiens), Q9Y6A5 | AlphaScreen His-ARNT PAS-B/GST-TACC3 binding, luminescence; TACC3 fragment carries E629A point mutation;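 active = mean inhibition of replicates at least 50% and at least half of replicates each reaching 50%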;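 note: 0% = complete ARNT plus TACC3 wells and 100% = ARNT alone without TACC3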
hGIII sPLA2 conf = human group III sPLA2 inhibitors, confirmation, biochemical, QFRET, triplicate | recombinant hGIII-sPLA2, BODIPY PC-A2 QFRET fluorescence | inhibition, % at 12.2 µM | shares compounds with HGIII-sPLA2 inh | hit rate 34% among 2,000;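 active = mean inhibition across triplicates above the hit cutoff set in the earlier primary screen, cut at about 19% in these data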;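 note: 0% = enzyme with DMSO and 100% = DMSO wells lacking enzyme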
535nm interf = 535nm fluorescence optical interference, confirmation, artefact control for HGIII-sPLA2 inhibitor project, biochemical, QFRET; shares compounds with HGIII-sPLA2 inh; BODIPY FL product fluorescence interference; inhibition, % at 12.2 µM; hit rate 8.5% among 2,000;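 active = average inhibition above the solvent-only control mean plus 3 SD, cut at about 6% in these data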;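 note: 0% = DMSO with substrate plus product and 100% = DMSO with substrate alone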
BODIPY interf DR = 535nm fluorescence optical interference, dose response, artefact control for HGIII-sPLA2 inhibitor project, biochemical, QFRET; shares compounds with HGIII-sPLA2 inh; BODIPY FL product fluorescence interference, cell-free; IC50, µM; 240 tested, under 10 active; AID 743455, 2014;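 active = IC50 at or below 10 µM; inactive = IC50 above 10 µM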
* marks the source's active call; other numbers are inactive results; · = no result shown.

SMILES | Neddylation inh | DAGLB inh | NadD inh | HGIII-sPLA2 inh | ARNT TACC3 PPI | hGIII sPLA2 conf | 535nm interf | others
CCN=c1scc(-c2cccs2)n1/N=C/c1cc(OC)ccc1O | 11 | -4 | 2 | 10 | 9 | · | ·
O=C(Cc1ccccn1)N[C@H]1CC[C@@H](CCNC(=O)c2cc(Cl)cc(Cl)c2)O[C@H]1CO | · | · | · | · | -3 | · | ·
CCn1c(S(=O)(=O)O)nc2ccccc21 | -1 | 1 | 2 | 20* | -6 | 0 | -3
COc1ccccc1CNC(=O)C[C@H]1C[C@@H]2c3cc(N(C)C)ccc3O[C@@H]2[C@H](CO)O1 | · | · | · | · | 8 | · | ·
CCOC(=O)C1=C(C)N=c2s/c(=C\c3ccc(OCC(=O)O)cc3)c(=O)n2C1c1ccccc1 (configuration not stated) | -25 | 3 | 14 | -32 | 19 | · | ·
C[C@@H]1CN([C@H](C)CO)C(=O)CCCn2nncc2CO[C@H]1CN(C)C(=O)Nc1cccc(Oc2ccccn2)c1 | 0 | 5 | -1 | 20* | -6 | -8 | -10
CC(C)(O)C#Cc1ccc(N2C(c3ccsc3)=Cc3ccc(F)cc3C2c2c[nH]c3ccc(C#N)cc23)cc1 (configuration not stated) | 6 | · | 15 | -3 | · | · | ·
Cc1cccc(OCCNc2cc(N3CCOCC3)ccc2[N+](=O)[O-])c1 | -25 | 0 | -1 | 19* | 0 | -2 | -16
Cc1ccc2c(c1)C1CS(=O)(=O)N(CCc3ccccc3)C(=O)N1C2 (configuration not stated) | · | · | · | 19* | · | 2 | -9
N#Cc1ccc(C=NN2CCCCCC2)cc1 | -7 | -5 | -4 | 21* | · | 23* | 2
O=c1[nH]nc(SCCS(=O)(=O)c2ccc(F)cc2)n1-c1ccc2c(c1)OCCO2 | 3 | 1 | -8 | 21* | -11 | 5 | -9
CCCCC(=O)NC(c1ccccc1)c1ccc2cccnc2c1O (configuration not stated) | 1 | 17 | 3 | 11 | -17 | · | ·
COc1ccc(C(=O)NC(=S)Nc2nc(C)c(C(=O)N(C)C)s2)cc1 | -8 | 0 | -4 | 22* | -5 | 15 | -4
COc1ccc(C(=O)NC(=S)NNC(=O)c2cccc(C)c2)cc1 | · | · | · | 27* | · | 38* | -7 | BODIPY interf DR=>122
CCCOc1ccc(C(=O)NC(=S)Nc2nc3ccccc3s2)cc1 | -25 | -3 | 14 | 26* | 1 | 2 | -2
CN(C)C(=O)[C@@H]1N[C@@H]2c3ccc(-c4ccc(F)cc4)c(=O)n3C[C@@H]2[C@H]1CO | · | · | · | · | -3 | · | ·
COc1cccc(-c2cn(CC[C@@H]3CC[C@@H](NS(=O)(=O)Cc4ccccc4)[C@H](CO)O3)nn2)c1 | · | · | · | · | 38 | · | ·
Cc1ccc(C(=O)N/N=C/c2ccc(-c3cccc(Cl)c3)o2)cn1 | 20 | -3 | 0 | -7 | 4 | · | ·
CCn1c(/C=C/c2c(C)[nH]c3ccccc23)nc2ccccc2c1=O | -20 | -1 | 0 | 1 | -4 | · | ·
COc1ccccc1N(C)S(=O)(=O)c1ccc(C(=O)NNC(=O)c2ccccc2O)cc1 | 14 | 7 | -2 | 20* | · | 2 | 1
Oc1ccc(-c2csc(Nc3cccc4ccccc34)n2)cc1O | -3 | 8 | 21 | 21* | 2 | 9 | 11*
CC1=CC(C)(C)NC(=S)N1c1cccc2ccccc12 | -21 | -1 | 3 | 20* | 2 | 31* | -5 | BODIPY interf DR=>122
COc1ccc(CN(C)C[C@@H]2OCCCC[C@H](C)Oc3ccc(NS(=O)(=O)c4ccc(F)cc4)cc3C(=O)N([C@H](C)CO)C[C@@H]2C)cc1 | · | · | · | · | -3 | · | ·
O=C(NNc1nc(-c2ccc(F)cc2)cs1)c1ccccc1 | 4 | -1 | 24 | 29* | 1 | 40* | 8.1*
CCOc1c(Cl)cc(CNc2ccc(S(N)(=O)=O)cc2)cc1OC | 5 | 0 | -5 | 0 | -5 | · | ·
SMILES | Neddylation inh | DAGLB inh | NadD inh | HGIII-sPLA2 inh | ARNT TACC3 PPI | hGIII sPLA2 conf | 535nm interf | others
CC(C)CC(N)c1csc(Nc2ccc(C(=O)N(C)Cc3ccccc3)cn2)n1 (configuration not stated) | 23 | · | -3 | 21* | · | 0 | -28
O=C1N/C(=N\N=C\c2cccs2)SC1Cc1ccc(Cl)cc1Cl (configuration not stated) | -9 | -3 | 17 | 14 | 0 | · | ·
c1ccc(-c2ccccn2)nc1 | 0 | 0 | 6 | -1 | -3 | · | ·
CC(C)CC#Cc1ccc2c(c1)O[C@H](CN(C)C(=O)CC1CC1)[C@H](C)CN([C@H](C)CO)S2(=O)=O | · | · | · | · | 30 | · | ·
COc1ccc(Cl)cc1-c1n[nH]c(=S)n1C | -2 | 0 | 1 | 24* | 2 | 16 | -2
CO[C@H]1CN(C)C(=O)c2ccc(NS(=O)(=O)c3ccccc3)cc2OC[C@@H](C)N(C)C[C@H]1C | · | · | · | · | 2 | · | ·
COCC#Cc1cnc2c(c1)C(=O)N([C@@H](C)CO)C[C@@H](C)[C@@H](CN(C)C(=O)Nc1cccc(F)c1)O2 | · | · | · | · | -2 | · | ·
O=C(O)/C=C/C(=O)Nc1ccc(C2(c3ccc(NC(=O)/C=C/C(=O)O)cc3)c3ccccc3-c3ccccc32)cc1 | 1 | 9 | 11 | 22* | -1 | -12 | -4
Cc1ccc(S(=O)(=O)Nc2ccc3c(c2)C(=O)N([C@H](C)CO)C[C@H](C)[C@@H](CN(C)S(=O)(=O)c2ccc(C)cc2)OCCCC[C@H](C)O3)cc1 | · | · | · | · | 0 | · | ·
Fc1ccc(NC(=S)NN2CCOCC2)cc1Cl | -4 | 0 | 0 | 25* | -4 | 1 | 0
C/C(=N\Nc1ccccc1)c1cc2ccccc2oc1=O | -1 | -2 | -4 | -2 | -3 | · | ·
O=c1c2ccccc2cnn1Cc1n[nH]c(=S)n1C1CC2CCC1C2 (configuration not stated) | 3 | 3 | 4 | 26* | 2 | 21* | 0
O=C(NCCCn1ccnc1)/C(=C/c1ccccc1)NC(=O)c1ccccc1 | 0 | 1 | -3 | 1 | 15 | · | ·
COc1cccc(/C=N/N=C(\N)c2nonc2N)c1O | 4 | -1 | 9 | 20* | -1 | 6 | -3
